HP1b binding inh: HP1-beta chromodomain-methylated histone interaction inhibition; P83916; AlphaScreen HP1-beta / biotin-H3K9me3 peptide binding; Potency, µM (titrated, usually from 114 µM), hits mostly inhibitors; 390,000 tested, 0.56% active; AID 540317; also: nearly all actives have a fitted effect of over 70% in size
Target sequence (P83916 whole entry, looked up): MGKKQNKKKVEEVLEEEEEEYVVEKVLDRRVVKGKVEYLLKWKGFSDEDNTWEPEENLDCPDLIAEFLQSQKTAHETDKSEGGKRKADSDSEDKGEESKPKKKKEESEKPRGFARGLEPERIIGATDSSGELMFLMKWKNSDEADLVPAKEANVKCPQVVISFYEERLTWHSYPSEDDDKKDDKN
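HP1-beta protein (50 nM final) preincubated 30 min at room temperature with biotinylated H3(1-18)K9me3 peptide (50 nM) in PBS pH 7.4, 0.01% Tween-20, then compound added for 30 min. AlphaScreen streptavidin donor/nickel chelate acceptor beads (10 ug/mL final), 30 min dark, luminescence read.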
JMJD2A Tudor inh: blocks the human JMJD2A Tudor domain. AlphaScreen JMJD2A-Tudor / H3K4me3 peptide binding. Potency, µM (doses to about 114 µM), hits mostly inhibitors. 390,000 tested, 4.4% active; also: nearly all actives have a fitted effect of over 50% in size
G9a inh: blocks human histone lysine methyltransferase G9a; G9a H3K9 monomethylation, AlphaScreen, 2 h; 350,000 tested, 8.8% active; Potency, µM (doses to about 102 µM), hits mostly inhibitors; also: nearly all actives have a fitted effect of over 75% in size
Target sequence (Q96KQ7 913-1193 limits assumed): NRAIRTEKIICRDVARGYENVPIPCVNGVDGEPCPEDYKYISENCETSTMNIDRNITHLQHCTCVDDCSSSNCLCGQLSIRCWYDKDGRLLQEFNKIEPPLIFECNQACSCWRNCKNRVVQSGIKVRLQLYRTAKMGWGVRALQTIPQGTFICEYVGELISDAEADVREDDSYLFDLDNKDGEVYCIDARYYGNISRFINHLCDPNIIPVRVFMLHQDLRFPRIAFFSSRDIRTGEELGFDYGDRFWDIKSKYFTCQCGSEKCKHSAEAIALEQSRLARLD
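Compounds were preincubated with 20 nM G9a for 15 min, after which biotinylated H3K9 peptide (500 nM) and SAM (20 uM) started a 2 h room-temperature reaction. Monomethylated product was quantified by antibody-based AlphaScreen chemiluminescence.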
Six1-Eya2 blk: inhibitors of human Six1/Eya2 interaction | Q15475+O00167 | AID 651725 | activity change, % (concentration not given with the values) | AlphaScreen GST-Six1/His-Eya2 binding, biochemical; hits give low values | 360,000 tested, 0.56% active; in the data active = activity change below about -65%; inconclusive = mostly about -30% to -63%
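Compounds are tested against tagged Six1 and Eya2 proteins bridged by glutathione donor and nickel acceptor beads; after a one-hour incubation at 37 °C without light, AlphaScreen emission is recorded.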
BAZ2B block: inhibitors of human BAZ2B bromodomain; Q9UIF8; AlphaScreen BAZ2B-H3K14Ac peptide displacement; Potency, µM (series often up to 114 µM), actives largely listed as inhibitors; 360,000 tested, 4.4% active; AID 504333; also: nearly all actives have a fitted effect of over 60% in size
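AlphaScreen displacement of biotin-H3(5-23)K14Ac peptide (50 nM final) from BAZ2B (50 nM final) in PBS pH 7.4, 0.01% Tween-20; complex preformed 30 min RT, then compounds (top 110 uM) 30 min RT, beads 20 min dark.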
CtBP-E1A inh: inhibitors of CtBP/E1A interaction. AlphaScreen GST-E1A/His-CtBP binding, 1536-well; hits give low values. 340,000 tested, 0.49% active. activity change, % (test concentration not listed); in the data active = activity change below about -65%; inconclusive = mostly about -30% to -63%
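Homogeneous bead-based format: GST-tagged E1A captured on glutathione donor beads, His-tagged CtBP on nickel acceptor beads; compounds precede bead addition by 2 h at 37 °C.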
Each line names hits and unclear results; the compound was inactive in the other large screens. An excerpt weighted towards active compounds, which were near 10% of everything screened. Unless noted, calls follow the shape of the dose curve; as a rule, active = well fitted inhibition curve with a large enough effect; inconclusive = small, poorly fitted or top-dose-only effect; inactive = no such curve, though single readings can be large or run the other way.

Cc1cc(C)n(CCc2nc(-c3ccc(F)cc3)cs2)n1	none
CCOC(=O)CSc1ccc2nnc(-c3ccccc3)n2n1	none
CCOc1ccc(NC(=O)CN(C)C(=O)c2ccncc2)cc1OCC	G9a inh 39.8µM
Cc1ccc(C2CC2c2n[nH]c(=S)n2-c2ccc(C)cc2)cc1 (centres undefined)	JMJD2A Tudor inh inconclusive, G9a inh 0.63µM
COc1cccc(CNC(=O)c2ccc(-n3c(C)cc4c3CCC(C)C4)cc2)c1 (centres undefined)	none (no result: Six1-Eya2 blk, CtBP-E1A inh)
O=C(/C=C/c1ccccc1)OCc1ccccc1	none (no result: HP1b binding inh, JMJD2A Tudor inh, Six1-Eya2 blk, BAZ2B block, CtBP-E1A inh)
CN1C(=O)c2ccc(NC(=S)NC(=O)C(C)(C)C)cc2C1=O	G9a inh 45µM
COc1cccc(OCCCN2CCCCC2)c1	none
COC(=O)c1c(NC(=O)CC2Nc3cc(C)c(C)cc3NC2=O)sc(C)c1C (centres undefined)	G9a inh 20µM
O=C(CN1C(=O)COc2ccc(S(=O)(=O)N3CCOCC3)cc21)N1CCN(c2ccc(F)cc2)CC1	none (no result: Six1-Eya2 blk, CtBP-E1A inh)
CC(=O)Nc1c(O)c2cccc3c2n(c1=O)CCC3	none (no result: G9a inh, BAZ2B block)
N#C/C(=C\c1ccccc1)C(=O)Nc1ccccn1	none
CN(C(=S)NC(=O)CCCOc1ccc(Cl)cc1Cl)c1ccccc1	G9a inh inconclusive
COCCCNC(=O)Nc1ccc(Br)cc1Cl	none
O=C(COc1ccc(F)cc1)OCc1cc(=O)n2nc(C3CCCCC3)sc2n1	none (no result: Six1-Eya2 blk, CtBP-E1A inh)
CCn1c(C)cc(/C=C2/SC(=S)NC2=O)c1C	G9a inh inconclusive
CC1CCCN(CCS(=O)(=O)c2ccccc2)C1 (centres undefined)	none (no result: G9a inh, BAZ2B block)
COc1ccc(CCNC(=O)CCCn2c(=O)c3ccccc3n(CC(=O)Nc3ccc(C)cc3Cl)c2=O)cc1OC	BAZ2B block inconclusive (no result: Six1-Eya2 blk, CtBP-E1A inh)
Clc1ccc(-c2nn3c(C4COc5ccccc5O4)nnc3s2)cc1 (centres undefined)	HP1b binding inh inconclusive, G9a inh 7.08µM
COc1ccc(CCNC(=O)C(=O)Nc2nccs2)cc1OC	JMJD2A Tudor inh 79µM, G9a inh inconclusive
Cc1ccccc1OCC(=O)NCC(c1ccc(Cl)cc1)N1CCCCC1 (centres undefined)	G9a inh inconclusive (no result: Six1-Eya2 blk, CtBP-E1A inh)
CCCCn1c(N)c(N(CC(C)C)C(=O)C(C)SCc2nc3sc(C)c(C)c3c(=O)[nH]2)c(=O)[nH]c1=O (centres undefined)	G9a inh 35µM
C/C(O)=c1/ccc2cccc3nc(C)nc1c23	none (no result: G9a inh)
Cc1ccc(OCC(=O)NNC(=O)c2cccnc2)cc1	G9a inh 79µM
Cc1ccc(OCCN(C)C)c([N+](=O)[O-])c1	HP1b binding inh inconclusive, JMJD2A Tudor inh 8.91µM, G9a inh inconclusive, BAZ2B block inconclusive
COc1ccc(-c2nc3ccc(NC(C)=O)cc3c(=O)n2Cc2ccccc2)cc1COc1ccc(NC(C)=O)cc1	JMJD2A Tudor inh inconclusive (no result: G9a inh, Six1-Eya2 blk, BAZ2B block, CtBP-E1A inh)
CN(C)Cc1nc(-c2cn(C)c3ccccc23)no1	none (no result: HP1b binding inh, JMJD2A Tudor inh, Six1-Eya2 blk, BAZ2B block, CtBP-E1A inh)
O=C1N=C2SCCN2/C1=C\c1ccccc1Cl	none
CN(C)c1ccc(/C=C/C(=O)c2ccccc2O)cc1	HP1b binding inh 13µM, JMJD2A Tudor inh 10µM, G9a inh 8.9µM (no result: BAZ2B block)
COc1ccc(S(=O)(=O)NCCSCc2ccco2)cc1	BAZ2B block 50µM
CCN1CCSc2ccc(C(=O)NCc3ccccc3C)cc21	JMJD2A Tudor inh inconclusive, G9a inh 70.8µM, BAZ2B block inconclusive
O=C(Nc1ccccc1C(F)(F)F)c1cc2ncc(CCCl)cn2n1	G9a inh inconclusive
O=C(CNCCc1ccc(Cl)cc1)Nc1ccc(C(=O)N2CCCCC2)cc1	HP1b binding inh inconclusive, JMJD2A Tudor inh 3.2µM, G9a inh 7.9µM, BAZ2B block 20µM
Cc1onc(-c2ccccc2)c1C(=O)O/N=C(\N)c1ccc([N+](=O)[O-])o1	G9a inh 45µM (no result: CtBP-E1A inh)

Screens (PubChem)
